The source of these data is PubChem BioAssay (NCI).

Each structure is given as a SMILES string. About 83,000 compounds went through this panel and 20% of them were active in at least one assay; those are over-represented in the sample as a whole.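 Interpretation: 100, growth as untreated; towards 0, rising growth inhibition; 0, no net growth; 0 to -100, cell death. Compounds scoring below 10 were considered active.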 Unmarked numbers belong to inactive results. Calls of active or inactive are those of the source.

Among the test systems are NCI-H23 lung; NCI-H226 lung; NCI-H322M lung; HOP-62 NSCLC; NCI-H460 lung; HOP-92 NSCLC; NCI-H522 lung; A549/ATCC NSCLC; 786-0 renal; COLO 205 colon; DU-145 prostate; MALME-3M melanoma; MDA-MB-231 breast; RXF 393 renal; SF-268 CNS; SF-295 CNS; SF-539 CNS; UACC-257 melanoma; M14 melanoma; K-562 leukemia.
What all share (experiment): NCI-60 one-dose screen, 48 h (100 = growth as untreated, 0 = no growth, -100 = all killed)
Holding throughout (settings): 10 µM unless noted

On to `COCCOc1ccc(-c2nc3ccc(-c4nc5ccc(N6CCN(C)CC6)cc5[nH]4)cc3[nH]2)cc1`, for which the growth with NCI-H23 lung was -4.24% (active); in the assay on NCI-H226 lung it was -8.04% (active); with NCI-H322M lung, 17%; with HOP-62 NSCLC, 14.2%; in the assay with NCI-H460 lung it was 35.9%; in the assay on HOP-92 NSCLC it was 26.4%. Besides, the growth in the assay with NCI-H522 lung is -41.9% (active); in the assay on A549/ATCC NSCLC it was 67.9%; with 786-0 renal, 26.8%; with COLO 205 colon it was -10.9% (active); in the assay with DU-145 prostate, 29.7%; with MALME-3M melanoma it was -38.9% (active). Further, the growth with MDA-MB-231 breast is 8.21% (active); with RXF 393 renal, -62.8% (active); in the assay with SF-268 CNS, 7.43% (active); in the assay on SF-295 CNS it was 48.4%; in the assay on SF-539 CNS, -30.7% (active); in the assay with UACC-257 melanoma, 8.32% (active). Further, the growth in the assay on M14 melanoma was 1.05% (active).

Consider `C[C@@H]1CC[C@@H]2[C@@H]1[C@H](OC(=O)/C=C/c1ccccc1)[C@]1(c3ccccc3)C[C@@H](OC(=O)CO)[C@@]2(C)O1`, for which the growth in the assay on NCI-H23 lung was 102%; in the assay on NCI-H226 lung, 88.8%; in the assay on NCI-H322M lung, 88%; in the assay on HOP-62 NSCLC, 101%; in the assay with NCI-H460 lung, 92%; in the assay with HOP-92 NSCLC it was 78.8%. The growth was 88.5% in the assay on NCI-H522 lung; 80.2% in the assay on A549/ATCC NSCLC; 98% in the assay on 786-0 renal; 107% in the assay on COLO 205 colon; 102% with DU-145 prostate; 108% with MALME-3M melanoma. The growth with MDA-MB-231 breast was 97.2%; in the assay with RXF 393 renal, 60.6%; in the assay on SF-268 CNS it was 52.5%; in the assay on SF-295 CNS, 96.4%; in the assay on SF-539 CNS, 102%; in the assay with UACC-257 melanoma, 86%. Also, the growth in the assay with M14 melanoma was 105%.

In the case of `CSc1nc(NCCCNc2ccnc3cc(Cl)ccc23)cc(-c2ccccc2)n1`, the growth was 67.6% in the assay on NCI-H23 lung; 84.4% in the assay with NCI-H226 lung; 85.5% in the assay with NCI-H322M lung; 81.3% in the assay with HOP-62 NSCLC; 70% in the assay on NCI-H460 lung; 33.5% in the assay on HOP-92 NSCLC. Further, the growth in the assay with NCI-H522 lung was 73.5%; in the assay with A549/ATCC NSCLC it was 74.3%; in the assay with 786-0 renal, 72.9%; in the assay with COLO 205 colon it was -76% (active); with DU-145 prostate it was 81.3%; in the assay on MALME-3M melanoma it was 56.9%. Besides, the growth was 45.4% with MDA-MB-231 breast; 60.9% in the assay on RXF 393 renal; 67.9% in the assay on SF-268 CNS; 56.9% in the assay with SF-295 CNS; 68.1% with UACC-257 melanoma; -42.5% (active) in the assay on M14 melanoma.

Consider `CCOC(=O)C(CC)n1c(=O)c2cc(OC)c(OC)cc2c2cnc3[nH]ccc3c21` (stereo unspecified), for which the growth was 66% with NCI-H23 lung; 49.4% in the assay on NCI-H226 lung; 71% with NCI-H322M lung; 73.8% in the assay on HOP-62 NSCLC; 72.4% with NCI-H460 lung; 42.5% in the assay on HOP-92 NSCLC. Also, the growth in the assay with NCI-H522 lung was 79.3%; with A549/ATCC NSCLC it was 76.1%; with 786-0 renal, 80.9%; with COLO 205 colon it was 86%; in the assay on DU-145 prostate it was 78.5%; in the assay with MALME-3M melanoma, 98.9%. Besides, the growth in the assay with MDA-MB-231 breast is 70.5%; with RXF 393 renal, 34.5%; in the assay on SF-268 CNS, 67.4%; with SF-295 CNS, 65%; with SF-539 CNS it was 66.3%; in the assay on UACC-257 melanoma it was 97.5%. In the assay on M14 melanoma, the growth was 88.5%.

Consider `O=C1C(Cl)=C(Cl)C(=O)c2c1nc1n2CCCC1`, for which the growth with NCI-H23 lung is 74.3%; in the assay with NCI-H226 lung, 109%; in the assay with NCI-H322M lung, 52.7%; with HOP-62 NSCLC, 97.1%; in the assay with NCI-H460 lung, 39.9%; in the assay with HOP-92 NSCLC it was 102%. The growth is 85.2% in the assay with NCI-H522 lung; 98.4% in the assay with A549/ATCC NSCLC; 94.7% in the assay with 786-0 renal; 5.79% (active) with COLO 205 colon; 96.9% in the assay with DU-145 prostate; 73.2% in the assay on MALME-3M melanoma. Moreover, the growth in the assay on MDA-MB-231 breast was 96.2%; with RXF 393 renal it was 99.5%; with SF-268 CNS, 95.9%; with SF-295 CNS, 100%; in the assay on SF-539 CNS, 99.9%; with UACC-257 melanoma it was 96%. Further, the growth in the assay on M14 melanoma is 105%.

With `COc1ccc2nc(NC(=O)c3cccnc3Nc3cc(OC)c(OC)c(OC)c3)sc2c1`, the growth with NCI-H23 lung is 22.6%; in the assay with NCI-H226 lung it was 10.9%; in the assay with NCI-H322M lung, -54.3% (active); in the assay on HOP-62 NSCLC it was 16.7%; with NCI-H460 lung it was 0.16% (active); in the assay with HOP-92 NSCLC, -64.6% (active). In addition, the growth in the assay with NCI-H522 lung is 13.3%; in the assay on A549/ATCC NSCLC it was -32.2% (active); in the assay on 786-0 renal, -66.9% (active); in the assay on COLO 205 colon, 123%; with DU-145 prostate it was -56.1% (active); with K-562 leukemia it was 15.7%. In addition, the growth with MDA-MB-231 breast was -9.82% (active); in the assay on RXF 393 renal, -39.2% (active); in the assay on SF-268 CNS, -73.1% (active); in the assay with SF-295 CNS, 54.2%; with SF-539 CNS it was -57.1% (active); with UACC-257 melanoma it was 49.9%. Moreover, in the assay with M14 melanoma, the growth is 48.4%.

As to `Cc1cc(=O)oc2cc(Oc3nc(-c4cccs4)cn4c(-c5cccs5)cnc34)ccc12`, the growth in the assay on NCI-H23 lung is 56.6%; with NCI-H226 lung, 83%; with NCI-H322M lung, 89.4%; with HOP-62 NSCLC, 59%; in the assay with NCI-H460 lung, 50.5%; in the assay on HOP-92 NSCLC it was 7.71% (active). Moreover, the growth in the assay with NCI-H522 lung was 74.6%; in the assay on A549/ATCC NSCLC, 58.5%; with COLO 205 colon it was 75%; with DU-145 prostate it was 55.4%; in the assay with K-562 leukemia, 81.6%; in the assay on MALME-3M melanoma it was 39.1%. Moreover, the growth in the assay with MDA-MB-231 breast is 63.2%; in the assay on RXF 393 renal, 63.6%; in the assay on SF-268 CNS, 76.3%; with SF-295 CNS, 47.5%; in the assay with SF-539 CNS it was 60%; in the assay on UACC-257 melanoma, 48.2%. In the assay on M14 melanoma, the growth is 67.5%.

For the compound `Cn1c2ccccc2c2c3[nH]c(=O)[nH]c(=O)c3c3c4ccccc4n(C)c3c21`, the growth in the assay with NCI-H23 lung was 43.3%; in the assay with NCI-H226 lung, 52.6%; with NCI-H322M lung, 51.4%; in the assay with HOP-62 NSCLC, 38.1%; with NCI-H460 lung, 20.1%; with HOP-92 NSCLC, -4.38% (active). Moreover, the growth in the assay on NCI-H522 lung was 20.4%; with A549/ATCC NSCLC, 24.3%; in the assay with COLO 205 colon, 53.8%; with DU-145 prostate it was 29.2%; in the assay with K-562 leukemia, 56.1%; in the assay with MALME-3M melanoma, 20%. For the same compound, the growth with MDA-MB-231 breast was 46%; with RXF 393 renal it was 6.48% (active); with SF-268 CNS, 32.4%; in the assay on SF-295 CNS, 69.6%; with SF-539 CNS, 39.5%; with UACC-257 melanoma it was 78.1%. Also, in the assay with M14 melanoma, the growth was 31.8%.
